From PubChem
Mot1-301 SUMO – inhibitors of SUMOylation pathway: yeast Mot1-301 growth rescue; S. cerevisiae Mot1-301 growth rescue, ATP luminescence, 38.5C; percent above DMSO median, 100 means doubled; growth rescue, % at 18.8 µM; actives 1% (n = 320,000); AID 2716;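 active = every valid replicate shows activation above 250% relative to neutral control wells; inactive = the rest, any valid replicate at or below 250%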;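 note: OY570 slx delta 5 strain wells were the positive control but not used for scaling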
Casp6 inh – blocks human caspase-6 cleavage activity | purified caspase-6, Z-VEID-R110 cleavage fluorescence | P55212 | actives 0.53% (n = 350,000) | inhibition, % at 12.5 µM;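 active = mean inhibition across replicates at least about 35%, with every replicate also reaching that limit, limit read from the data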;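 note: 0% = median of neutral control wells and 100% = no fluorescence left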
CDK5 p35 inh – blocks human CDK5/p35 kinase activity; actives 0.01% (n = 330,000); inhibition, % at 10 µM; AID 488839; Recombinant CDK5/p35, ADP-Glo luminescence, 60 min;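 active = highest replicate inhibition of at least 50% and at least 75% of replicates reaching 50%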;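 note: plate controls were DMSO neutral control for no effect and GW8510 at 10 µM for full effect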
Target sequence (Q00535 whole entry, looked up): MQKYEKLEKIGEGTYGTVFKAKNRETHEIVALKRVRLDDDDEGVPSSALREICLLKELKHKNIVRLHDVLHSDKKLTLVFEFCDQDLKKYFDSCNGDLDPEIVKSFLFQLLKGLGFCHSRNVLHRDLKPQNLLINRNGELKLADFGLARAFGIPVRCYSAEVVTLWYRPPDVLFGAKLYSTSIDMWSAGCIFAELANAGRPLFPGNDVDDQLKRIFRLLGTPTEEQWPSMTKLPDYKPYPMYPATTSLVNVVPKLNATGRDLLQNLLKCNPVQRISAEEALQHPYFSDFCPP
Target sequence (Q15078 whole entry, looked up): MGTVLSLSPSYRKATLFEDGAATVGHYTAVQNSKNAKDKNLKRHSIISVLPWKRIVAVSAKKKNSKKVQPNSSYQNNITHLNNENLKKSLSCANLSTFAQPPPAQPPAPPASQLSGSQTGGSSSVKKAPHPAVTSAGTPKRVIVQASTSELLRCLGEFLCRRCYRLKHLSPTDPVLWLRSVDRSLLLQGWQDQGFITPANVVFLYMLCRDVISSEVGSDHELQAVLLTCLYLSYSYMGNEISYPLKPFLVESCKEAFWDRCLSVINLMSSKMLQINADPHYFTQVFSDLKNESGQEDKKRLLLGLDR
N-glyco inh – blocks N-linked glycosylation in D54 reporter cells; D54 ERlucT glycosylation luciferase reporter, 24 h; percent of 100 nM tunicamycin response; reporter increase, % at 12.5 µM; actives 0.23% (n = 360,000);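 active = mean luciferase reporter signal, scaled so untreated is 0 and the glycosylation-blocking control 100, at or above a set limit in every replicate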;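 note: luciferase carries N-glycosylation sites so blocking glycosylation raises the light; 0% = median of neutral control wells and 100% = median of 100 nM tunicamycin wells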
ALR inh – human ALR oxidase inhibition via reduced H2O2. P55789. purified ALR, DTT oxidation, H2O2 HRP-luminol luminescence. inhibition, % (test concentration not listed). actives 3.8% (n = 290,000);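 active = mean replicate inhibition above about 79%, with every replicate also reaching it, limit read from the data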
NSD2 inh – blocks human histone methyltransferase NSD2; actives 0.54% (n = 310,000); O96028; inhibition, % at 12.5 µM; NSD2 peptide methylation, AlphaScreen, 120 min; in the data active = inhibition above about 50%
Starred values were filed as active, the others as inactive; · = not tested or not shown; + = active, no number. Shown are actives, neighbours in structure and some others; about 3.9% of the full set was active somewhere.

SMILES	Mot1-301 SUMO	Casp6 inh	CDK5 p35 inh	N-glyco inh	ALR inh	NSD2 inh
O=C(NCCCN1CCOCC1)[C@H]1[C@H](CO)[C@H]2Cn3c(cccc3=O)[C@@H]1N2C(=O)C1CCCC1	·	-1	·	·	·	·
CC(=O)C1=C(O)C(=O)N(c2ccc(C)cc2)C1c1ccc([N+](=O)[O-])cc1 (configuration not stated)	8	-1	1	2	29	2
COc1ccccc1-c1ccc([C@@H]2[C@@H](CO)N(C(=O)C3CC3)[C@H]2C#N)cc1	·	1	·	·	·	·
Cc1cc[n+](-c2[nH]c(=O)sc2/C=N/NC([S-])=Nc2ccccc2)cc1	0	41*	2	0	63	0
COc1cc(O)c(C(CCN2CCCC(C)C2)c2ccc(N(C)C)cc2)c(OC)c1 (configuration not stated)	17	-4	-2	0	98*	·
CN(C)c1ccc(/C=C/c2nnnn2-c2ccccc2)cc1	3	·	-1	-5	99*	-10
CCCNC(=S)Nc1ccc(Nc2ccccc2)cc1	-2	·	-2	-2	99*	12
O=C(C1Cc2ccccc2CN1S(=O)(=O)c1ccc(F)cc1)N1CCCCC1 (configuration not stated)	146	·	2	0	0	·
Cn1cc([N+](=O)[O-])c(C(=O)Nc2ccc(-c3nc4ccccc4o3)cc2)n1	+	-8	0	6	-7	1
CCCCC/C=C\C/C=C\C/C=C\C/C=C\CCCC(=O)O	-9	·	·	·	97*	·
COc1cc(/C=C2\SC(=S)N(NC(=O)c3ccccc3O)C2=O)ccc1O	-21	10	-1	-1	99*	18
C[C@H]1CN([C@@H](C)CO)C(=O)c2cccc(NS(=O)(=O)c3ccc(Cl)cc3)c2O[C@H]1CN(C)CC1CCCCC1	·	1	·	·	·	·
COCC(=O)Nc1ccc2c(c1)C(=O)N(C)C[C@H](OC)[C@H](C)CN(Cc1ccccc1F)[C@H](C)CO2	·	-1	·	·	·	·
CS(=O)(=O)c1ccc(Nc2nc(C(N)Cc3ccccc3)cs2)cc1 (configuration not stated)	·	-1	·	-2	·	13
COC(=O)c1ccc2c(c1)C(C)(C)C(/C=C/c1ccc(O)cc1)=[N+]2C	7	·	11	-16	93*	8
CN(Cc1ccc(N(C)C)cc1)C(=O)c1cc2ccccc2o1	-11	-2	1	0	76*	29
C=CCSc1nnc(-c2cccc3ccccc23)o1	·	-13	0	3	·	·
CCC(=O)c1ccc2c(c1)N(CCCN(C)C)c1ccccc1S2	-4	-9	0	6	98*	·
CCOC(=O)C(C)/C(C)=N/NC(N)=S (configuration not stated)	-8	·	-1	0	96*	-4
c1ccc2c(c1)nnn2CNc1nccs1	12	-4	0	1	99*	0
Cc1c(-c2c(C#N)c(N)nc3c2CCCCCC3)cnn1C	26	·	0	2	1	2
O=c1cc(O)nc(SCc2ccc(Cl)cc2)[nH]1	-1	·	1	0	98*	1
CCN(CC)c1ccc(/C=C2\SC(N)=NC2=O)cc1	-3	2	1	1	99*	1
Cc1noc(C)c1S(=O)(=O)N(C)C[C@H]1OCCCC[C@H](C)Oc2ccc(NS(=O)(=O)c3cccs3)cc2C(=O)N([C@@H](C)CO)C[C@@H]1C	·	0	·	·	·	·
COc1ccccc1N1CCN(CCCn2c(=S)[nH]c3ccccc3c2=O)CC1	-18	-12	1	-1	97*	3
SMILES	Mot1-301 SUMO	Casp6 inh	CDK5 p35 inh	N-glyco inh	ALR inh	NSD2 inh
O=C(CSCc1ccccc1)Nc1ccc(S(=O)(=O)Nc2ncccn2)cc1	1	1	0	1	98*	-2
N#C/C(=C\c1ccc([N+](=O)[O-])cc1)C(=O)Nc1ccccc1O	-3	1	0	4	86*	3
NCCc1c(-c2ccccc2)n(-c2ccccc2)c2ccccc12	·	-3	1	5	·	60*
O=C(C[C@H]1CC[C@@H]2[C@H](COC[C@H](O)CN2Cc2ccccc2F)O1)NCc1ccccc1F	·	3	·	·	·	·
Cc1ccc2c(=O)cc(C(=O)NC3CCS(=O)(=O)C3)oc2c1C (configuration not stated)	·	1	0	3	98*	8
N#C[C@H]1[C@@H](c2ccccc2)[C@H](CO)N1C(=O)c1cc(Cl)cc(Cl)c1	·	5	·	·	·	·
Cc1nonc1C(=O)N1CCCC(Nc2ccc(C(C)C)cc2)C1 (configuration not stated)	-6	-3	1	-1	-3	5
C[C@@H]1CCCCO[C@H](CN(C)C(=O)C2CCCCC2)[C@@H](C)CN([C@@H](C)CO)C(=O)c2cc(NC(=O)Nc3cccc4ccccc34)ccc2O1	·	1	·	·	·	·
Cc1ccc(C)c(N2N=C(C(=O)OCc3nnc(-c4ccccc4Br)o3)CCC2=O)c1	·	61*	·	4	·	0
COC(=O)[C@H](Cc1c[nH]c2ccccc12)NC(=O)Cc1c[nH]c2ccccc12	5	5	1	-1	3	2
COc1ccc(OCC(=O)NCc2cccnc2)cc1	13	·	-3	-1	-6	-1
COc1ccc(S(=O)(=O)N2Cc3ccccc3CC2C(=O)Nc2ccc(O)cc2)cc1OC (configuration not stated)	-3	-1	1	-1	95*	·
COc1ccc(NC2CCCN(C(=O)c3ccc(C(C)=O)s3)C2)cc1 (configuration not stated)	-12	-1	1	2	92*	2
C[C@H](CO)N1C[C@H](C)[C@@H](CN(C)C(=O)c2cccnc2)Oc2cc(C#CC3(O)CCCC3)ccc2S1(=O)=O	·	4	·	·	·	·
CCOC(=O)/C(C#N)=C\c1ccc(O)c(OC)c1	29	·	-3	2	99*	2
OCc1ccc(-c2nn(Cc3ccccc3)c3ccccc23)o1	10	-3	0	-7	92*	·
CC(=O)c1ccc(NC2=C(N3CCOCC3)C(=O)c3ccccc3C2=O)cc1	9	·	1	11	33	·
CCc1ccc(NC(=S)/N=C(\N)Nc2nc(C)c3cc(CC)ccc3n2)cc1	4	-1	-2	-1	-1	1
COc1cccc(CNc2ccc3[nH]c(=O)[nH]c3c2)c1OCc1ccccc1	10	·	0	-1	99*	-1
CCOc1ccc(C(=O)N2CCCC(c3nc(-c4cccs4)no3)C2)cc1 (configuration not stated)	30	-2	0	-4	·	·
